High-throughput results from PubChem BioAssay.
STK33 inh – STK33 kinase inhibitors, primary screen, biochemical, luminescence, ADP-Glo, MBP substrate. actives 0.44% (n = 27,000). Serine/threonine-protein kinase 33 (Homo sapiens), Q9BYT3. inhibition, % at 12.5 µM; in the data active means inhibition above about 20%
Target sequence (Q9BYT3 whole entry, looked up): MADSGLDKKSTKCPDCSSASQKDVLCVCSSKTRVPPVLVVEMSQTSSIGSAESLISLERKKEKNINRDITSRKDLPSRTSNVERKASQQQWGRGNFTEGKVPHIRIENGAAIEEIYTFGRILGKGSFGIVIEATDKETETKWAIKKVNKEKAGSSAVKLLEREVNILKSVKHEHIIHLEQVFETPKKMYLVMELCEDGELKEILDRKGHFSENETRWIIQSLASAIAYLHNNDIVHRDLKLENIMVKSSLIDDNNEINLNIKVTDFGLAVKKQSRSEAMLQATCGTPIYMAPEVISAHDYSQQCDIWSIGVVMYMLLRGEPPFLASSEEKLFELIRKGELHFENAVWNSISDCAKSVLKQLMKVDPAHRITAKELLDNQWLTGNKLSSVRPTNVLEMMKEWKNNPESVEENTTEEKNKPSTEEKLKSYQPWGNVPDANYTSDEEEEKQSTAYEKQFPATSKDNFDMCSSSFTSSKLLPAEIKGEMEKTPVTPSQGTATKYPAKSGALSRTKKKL
ID4 SMM – binders of human ID4 protein, primary screen, biochemical, small molecule microarray, single point; DNA-binding protein inhibitor ID-4 (Homo sapiens), P47928; Flag-ID4 binding, fluorescence F/B; calls only; actives 1.2% (n = 31,000); AID 624137, 2012; call rule not given here;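 further: a binder raises fluorescence above local background on the spot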
p53 PUMA act – mutant p53 pathway re-activators, primary screen, cell-based, SW480, luciferase, single point, HTS; SW480 PUMA-promoter luciferase, p53 mutant reactivation; activation, % at 9.98 µM; actives 1.5% (n = 28,000); in the data active means activation above about 52%
* hit, by the source's call. Only some compounds are listed: those with a hit (about 2.1% of all), similar ones and a draw of the others.

How did COc1ccc(CN2CCN(CCO)CC2)c(OC)c1C do in these assays?
STK33 inh: 0; ID4 SMM: inactive; p53 PUMA act: 14

What do the screens show for `C=C1[C@@H](C)[C@H]2[C@H](Cc3ccccc3)NC(=O)[C@]23[C@H](OC(C)=O)C=C[C@](C)(O)C(=O)[C@@H](C)C/C=C/[C@H]3[C@@H]1O`?
STK33 inh: -12; p53 PUMA act: -66

How did CC(=O)NC1C(OC2OC(CC(O)C3OC(n4ccc(=O)[nH]c4=O)C(O)C3O)C(O)C(O)C2NC(=O)/C=C/CCCCCCCCCC(C)C)OC(CO)C(O)C1O (stereo not drawn) do in these assays?
STK33 inh: -17

Results for COc1ccc2c(c1)/C(=C/c1cnc[nH]1)C(=O)N2 ?
STK33 inh: 79*; ID4 SMM: inactive

Results for Cc1c(C(=O)c2cccc3ccccc23)c2cccc3c2n1[C@@H](CN1CCOCC1)CO3 ?
ID4 SMM: active; p53 PUMA act: -9

What do the screens show for `CC[C@@H]1/C=C\C=C\C[C@H](C)C(O)[C@](C)(O)C(=O)[C@H](C)C(O)[C@H](C)C(=O)[C@H](C)[C@@H](O)[C@H](C)/C=C/C(=O)O[C@H]2[C@@H](C)[C@@H](CC1)O[C@@]1(CC[C@@H](C)[C@@H](C[C@H](C)O)O1)[C@@H]2C` (stereo partly drawn)?
STK33 inh: -1

Results for O=C1NC(=O)C(CCc2ccncc2)(CCc2ccncc2)C(=O)N1c1ccccc1F ?
STK33 inh: -2; ID4 SMM: inactive; p53 PUMA act: -16

How did C[C@@H]1O[C@@H](O[C@H]2[C@H](O)[C@@H](O)[C@H](O[C@@H]3C=C4CC[C@@H]5C(CC[C@]6(C)[C@@H](c7ccc(=O)oc7)CC[C@]56O)[C@@]4(C)CC3)O[C@@H]2CO)[C@H](O)[C@H](O)[C@H]1O (stereo partly drawn) do in these assays?
STK33 inh: -2

Results for C/C1=C/C(=O)O[C@@H]2C[C@@H](CC[C@H](C)/C=C\CC1)O[C@@](O)([C@@H]1CSC(=O)N1)C2 ?
STK33 inh: -2

How did O=C(N[C@H]1CN2CCC1CC2)c1ccc(Cl)cc1 do in these assays?
ID4 SMM: active; p53 PUMA act: 12

Results for CCC(C)[C@H]1C(=O)O[C@H](C(C)C)C(=O)N(C)[C@@H](C(C)CC)C(=O)O[C@H](C(C)C)C(=O)N(C)[C@@H](C(C)CC)C(=O)O[C@H](C(C)C)C(=O)N1C (stereo partly drawn) ?
STK33 inh: -3

What do the screens show for `Cc1cc(O)cc2oc(=O)c3c(O)cc(O)cc3c12`?
STK33 inh: 74*; ID4 SMM: inactive; p53 PUMA act: 7

What do the screens show for `COC1=CC(=O)OC(/C=C/c2ccccc2)C1` (stereo not drawn)?
STK33 inh: 2; ID4 SMM: inactive; p53 PUMA act: 90*

Results for N#CC(C#N)=Cc1ccc(O)c(O)c1 ?
STK33 inh: 0; ID4 SMM: inactive; p53 PUMA act: 16

Results for COC(=O)c1cc2c(cn1)[nH]c1ccccc12 ?
STK33 inh: -8; ID4 SMM: inactive; p53 PUMA act: 12

What do the screens show for `O=C1c2ccccc2-c2cccc3cccc1c23`?
STK33 inh: 76*; ID4 SMM: inactive

How did Cn1cc(C(=O)C(=O)N[C@H]2CN3CCC2CC3)c2ccccc21 do in these assays?
STK33 inh: 0; ID4 SMM: inactive; p53 PUMA act: 8

How did CCOC(=O)c1cc2c(cn1)[nH]c1ccccc12 do in these assays?
STK33 inh: -1; ID4 SMM: inactive; p53 PUMA act: 65*

How did C[C@@H]1CCC/C=C/[C@H]2C[C@@H](O)C[C@@H]2[C@@H](O)/C=C\C(=O)O1 do in these assays?
STK33 inh: 3

Results for CO[C@H]1[C@H](O)[C@H](O[C@H]2CC[C@]3(C)C4CC[C@]5(C)[C@H](C6=CC(=O)OC6)CC[C@]5(O)C4CC[C@@H]3C2)O[C@@H](C)[C@@H]1O[C@@H]1O[C@H](CO[C@@H]2O[C@H](CO)[C@@H](O)[C@H](O)[C@H]2O)[C@@H](O)[C@H](O)[C@H]1O (stereo partly drawn) ?
STK33 inh: -3; ID4 SMM: inactive; p53 PUMA act: -103

Results for COC1=CC(=O)O[C@@H](CCc2ccc3c(c2)OCO3)C1 ?
STK33 inh: -1; ID4 SMM: inactive; p53 PUMA act: 15
